Drawing on PubChem BioAssay AID493203 (National Center for Advancing Translational Sciences (NCATS), 2011), this text covers outcome for six compounds.

The structures appear in SMILES notation. Inconclusive results are not listed. The source made the active and inactive calls. The call rests on the fitted dose curve; in most records, active means well fitted activation curve with a large enough effect; inconclusive means small, poorly fitted or top-dose-only effect; inactive means flat fitted curve, though single readings scatter.

This assay is described as follows: qHTS Assay for NPC1 Promoter Activators: Initial hit validation from the primary screen.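 Further: reporter driven by the mutant form of the NPC1 promoter.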 The following applies: Huh7 NPC1 promoter-luciferase reporter, luminescence, 24 h; series mostly up to 46.1 µM. An excerpt: NIH Chemical Genomics Center [NCGC] NIH Molecular Libraries Probe Production centers Network [MLPCN] MLPCN Grant: MH089375-01A1 Assay Submitter (PI): Yiannis A. Ioannou NCGC Assay Overview: Niemann Pick Type C (NPC) is a rare neurodegenerative lipidosis that is characterized by lipid storage in the endosomal/lysosomal system. Treatment modalities for this devastating disease are currently non-existent due to the severe obstacles associated with accessing the central nervous system with proteins or genes. The majority of mutations causing NPC disease are missense mutations that are distributed throughout the length of the NPC1 protein, with the most prevalent being the I1061T allele. Although NPC1 mutant proteins may be functional, they are typically trapped in the ER due to misfolding. […] We have developed and optimized a cell based luciferase reporter assay in 1536 well format for the identification of up-regulators of the mutant NPC1 promoter. This assay presents data on the validation of hits from the primary screen.
The NPC1 promoter is cloned in front of the luciferase reporter gene, therefore NPC promoter activation results in luciferase expression. Frozen stock of the NPC1 promoter transfected Huh7 cells were obtained from the laboratory of Dr. Yiannis Ioannou (The Mount Sinai School of Medicine, New York, NY). Cells were propagated and maintained at NCGC in medium containing RPMI-1640 supplemented with 10% FBS, 2mM L-glutamine, and 50ug/ml penicillin/streptomycin. Cells were harvested in and plated for assays in OP-MEM I reduced-serum medium supplemented with 10% FBS. The Amplite luciferase reporter gene assay kit was purchased from ABD Bioquest and prepared/stored according to manufacturers recommendations. qHTS Assay Setup: 1. Dispensed 5ul of Huh7 cells stably expressing NPC1-luciferase at a density of 1500 cells per well 1536-well plates. 2. Incubate cells at 37C, 5% CO2, and 95% humidity for 2 hours. 3. Transferred 23nl per well of compound in DMSO solution. 4. Incubated at 37C, 5% CO2, and 95% humidity for 24 hours. 5. Dispensed 3ul per well of Amplite reagent(ABD Bioquest) per well. 6. Incubate at ambient for 10 minutes. 7. Read using the luminescence protocol on the ViewLux plate reader (Perkin Elmer).
Turning to `CCC(=NCc1cccnc1)c1c(O)n(-c2ccccc2)c(=O)[nH]c1=O`, the compound was called inactive.

On to `Cc1cccn2c(NCC3CCCO3)c(C(C)C)nc12` (stereo unspecified), for which the result was inactive.

For the compound `COc1cccc(CCNCc2ccc(SC)cc2)c1`, the compound was called inactive.

As to `CN1CCc2cc3c(c4c2C1Cc1ccccc1-4)OCO3` (stereo unspecified), the compound was classed as inactive.

Turning to `O=C1c2ccccc2C(=O)N1Cc1nc2ccccc2c(=O)n1-c1cccnc1`, the outcome was inactive.

Consider `COc1ccc(C(CC(=O)N2CCC3(CC2)OCCO3)NS(=O)(=O)c2ccc(F)cc2)cc1` (stereo unspecified), for which the compound was classed as inactive.
